Hits are enriched below; roughly 19% of the tested compounds scored in any of these assays.
TDP1 cell CPT: DT40-hTDP1 cell growth loss with CPT. chicken DT40 Tdp1-/-;hTDP1 cells + 20 nM CPT, ATP luminescence, 48 h. Potency, µM (top dose mostly 46.2 µM), without a hit: at the highest dose activity change, negative = growth inhibition, hits mostly inhibitors. 12% of 420,000 active; note: potency is the fitted concentration of half-maximal effect; nearly all actives have a fitted effect of over 55% in size
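Chicken DT40 Tdp1-/- cells stably complemented with human TDP1 were seeded at 400 cells/well in medium containing 20 nM camptothecin, exposed to pin-transferred compounds, and grown at 37 °C for at least 48 hr. Viability was read as ATP luminescence.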
HT1080 IDH1KD tx: HT-1080 IDH1 knockdown cell toxicity (counter line); HT-1080 IDH1 knockdown viability, ATP luminescence, 48 h; Potency, µM (titrated, usually from 46.1 µM), inactives show top-dose activity, negative = toxicity, most hits filed as cytotoxic; 2% of 360,000 active;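 note: potency is the fitted concentration of half-maximal effect; 0% = DMSO wells and -100% = cell-free medium wells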
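HT-1080-IDH1KD cells (IDH1 knocked down), 750/well in RPMI with 5% FBS, treated with compound 48 h at 37 degrees C. Viability by CellTiter-Glo luminescence, normalised to DMSO and no-cell wells; concentration-response curves classed.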
IL-1B inflam inh: inhibitors of inflammasome signaling (IL-1 beta secretion); THP-1 LPS/ATP IL-1B secretion, AlphaLISA, 16 h; hits give low values; activity change, % at 57.5 µM; 4.7% of 360,000 active; in the data active = activity change below about -50%; inconclusive = mostly about -30% to -49%
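Secreted IL-1B measured by AlphaLISA bead assay after 16 h compound exposure of THP-1 cells; compounds (final up to 57.5 uM) added 1 h before LPS (250 ng/mL) and ATP (1.25 mM) stimulation; lower signal means less secretion.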
HT1080-NT tox: kills 2HG-producing HT-1080-NT fibrosarcoma cells; Potency, µM (titrated, usually from 46.1 µM), for inactives: at the highest dose activity, negative = less viability, actives largely listed as cytotoxic; 1.6% of 360,000 active; HT-1080-NT fibrosarcoma viability, CellTiter-Glo ATP luminescence, 48 h;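 note: NT is the 2HG producing partner of a matched IDH1 knockdown line; potency is the fitted concentration of half-maximal effect; 0% = DMSO-treated cells and -100% = media-only wells without cells; nearly all actives have a fitted effect of over 55% in size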
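Viability by CellTiter-Glo luminescence after 48 h compound exposure at 37C of HT-1080-NT cells (750/well, RPMI, 5% FBS). % activity scaled between DMSO wells and medium-only wells, then curve-fitted and categorized by curve class.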
DT40 TDP1 no CPT: qHTS for Inhibitors of human tyrosyl-DNA phosphodiesterase 1 (TDP1): qHTS in cells in absence of CPT. DT40 Tdp1-/- hTDP1 cells, no CPT, ATP luminescence, 48 h. Potency, µM (doses to about 46.2 µM), for inactives: at the highest dose activity change, negative = growth inhibition, actives largely listed as inhibitors. 15% of 420,000 active. AID 686978, 2013; note: potency is the fitted concentration of half-maximal effect; nearly all actives have a fitted effect of over 55% in size
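Growth of hTDP1-complemented DT40 Tdp1-knockout cells is measured by ATP luminescence after at least 48 hr compound exposure at 37 °C, with DMSO substituting for the 20 nM CPT used in the parallel screen.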
* = called active by the depositor; [ ] = remark or other dose. Unless noted, calls come from the whole dose curve; as a rule, active = well fitted curve in the direction sought with a large enough effect; inconclusive = small, poorly fitted or top-dose-only effect, or another doubt; inactive = no such curve, though single readings can be large; an effect the other way counts as inactive or inconclusive. Unless noted, % is set by controls: 0 for no effect and ±100 for the full control effect.

What do the screens show for `O=C(CSc1nc2c([nH]c3ccccc32)c(=O)n1-c1ccc(Cl)cc1)N1CCCCCC1`?
TDP1 cell CPT: inconclusive; DT40 TDP1 no CPT: 21µM*

What do the screens show for `Cc1cc(CSc2ccccc2)ccc1NC(=O)COc1ccccc1C`?
TDP1 cell CPT: 1%; HT1080 IDH1KD tx: 13%; IL-1B inflam inh: 0; HT1080-NT tox: -19%; DT40 TDP1 no CPT: -4%

What do the screens show for `O=C(Cc1cccc(NC(=O)C2CCCN(C(=O)C3CCCCC3)C2)c1)Nc1cccc(C(=O)N2CCOCC2)c1` (configuration not stated)?
TDP1 cell CPT: -6%; HT1080 IDH1KD tx: 12%; IL-1B inflam inh: 4; HT1080-NT tox: 14%; DT40 TDP1 no CPT: -15%

What do the screens show for `O=C(Cn1c2ccccc2c(=O)c2ccccc21)Nc1ccccc1F`?
TDP1 cell CPT: 13µM*; HT1080 IDH1KD tx: -24%; IL-1B inflam inh: -7; HT1080-NT tox: -2%; DT40 TDP1 no CPT: inconclusive

What do the screens show for `Cc1ccc2sc(N(Cc3cccnc3)C(=O)CCS(=O)(=O)c3ccccc3)nc2c1C`?
TDP1 cell CPT: 5.8µM*; DT40 TDP1 no CPT: 6.5µM*

Results for COc1ccc(OCC(=O)NCCNC(=O)c2cccnc2)cc1 ?
TDP1 cell CPT: -1%; HT1080 IDH1KD tx: -3%; IL-1B inflam inh: 24; HT1080-NT tox: 0%; DT40 TDP1 no CPT: 2%

How did O=C(C1CCCCC1)N1C[C@@H](O)[C@H](n2cc(C3CC3)nn2)C[C@@H]1c1ccc(Cl)cc1 do in these assays?
TDP1 cell CPT: inconclusive; HT1080 IDH1KD tx: -2%; IL-1B inflam inh: 2; HT1080-NT tox: -4%; DT40 TDP1 no CPT: inconclusive

How did Cc1noc(C)c1CSCC(=O)NCCN1C(=O)S/C(=C\c2ccccc2F)C1=O do in these assays?
TDP1 cell CPT: inconclusive; HT1080 IDH1KD tx: 1%; IL-1B inflam inh: -6; HT1080-NT tox: 8%; DT40 TDP1 no CPT: inconclusive

Results for CCCC1(c2ccccc2)NC(=O)N(CC(=O)Nc2cc(S(=O)(=O)N3CCOCC3)ccc2Cl)C1=O (configuration not stated) ?
TDP1 cell CPT: -1%; HT1080 IDH1KD tx: 5%; IL-1B inflam inh: 22; HT1080-NT tox: 0%; DT40 TDP1 no CPT: -30%

How did COc1cc(NC(=O)CSc2nc(=O)n(CCCN3CCOCC3)c3c2CCC3)cc(OC)c1 do in these assays?
TDP1 cell CPT: inconclusive; HT1080 IDH1KD tx: -8%; IL-1B inflam inh: -8; HT1080-NT tox: 3%; DT40 TDP1 no CPT: -18%

How did COc1ccc(S(=O)(=O)N/N=C(/C)c2ccncc2)c(OC)c1 do in these assays?
TDP1 cell CPT: inconclusive; HT1080 IDH1KD tx: 1%; IL-1B inflam inh: inconclusive; HT1080-NT tox: 1%; DT40 TDP1 no CPT: 9%

How did COc1ccc(S(=O)(=O)N(C)C[C@H]2Oc3ccc(NC(=O)Nc4ccc5c(c4)OCO5)cc3C(=O)N([C@H](C)CO)C[C@@H]2C)cc1 do in these assays?
TDP1 cell CPT: 21µM*; HT1080 IDH1KD tx: -13%; IL-1B inflam inh: 0; HT1080-NT tox: -7%; DT40 TDP1 no CPT: inconclusive

How did CCOC(=O)Cc1csc(NC(=O)c2cc(-c3ccncc3)nc3ccccc23)n1 do in these assays?
TDP1 cell CPT: 16µM*; HT1080 IDH1KD tx: -10%; IL-1B inflam inh: 30; HT1080-NT tox: 13%[9.24 µM]; DT40 TDP1 no CPT: inconclusive

What do the screens show for `CC(=O)c1cccc(NC(=O)C(C)Sc2nnc3ccccn23)c1` (configuration not stated)?
TDP1 cell CPT: -9%; HT1080 IDH1KD tx: -5%; IL-1B inflam inh: 0; HT1080-NT tox: 0%; DT40 TDP1 no CPT: -18%

What do the screens show for `CCOC(=O)c1[nH]c2ccc(F)cc2c1NC(=O)CN1CCN(C/C=C/c2ccccc2)CC1`?
TDP1 cell CPT: inconclusive; HT1080 IDH1KD tx: 26µM*; IL-1B inflam inh: -79*; HT1080-NT tox: 21µM*; DT40 TDP1 no CPT: inconclusive

What do the screens show for `COC(=O)[C@]12CCCCC=C1N(Cc1ccccc1)C(=O)[C@H](CC(=O)NCC13CC4CC(CC(C4)C1)C3)C2`?
TDP1 cell CPT: 18µM*; HT1080 IDH1KD tx: inconclusive; IL-1B inflam inh: -24; HT1080-NT tox: inconclusive; DT40 TDP1 no CPT: inconclusive

How did CCOc1ccccc1N1CC(C(=O)NC2CCCCCC2)CC1=O (configuration not stated) do in these assays?
TDP1 cell CPT: 6%; HT1080 IDH1KD tx: 8%; IL-1B inflam inh: 14; HT1080-NT tox: -4%; DT40 TDP1 no CPT: 2%

What do the screens show for `O=C1N[C@@H](Cc2c[nH]c3ccccc23)COC(=O)[C@@H](Cc2ccc(F)cc2)CC/C=C/C[C@@H]1CC(=O)N(CCO)Cc1ccccc1`?
TDP1 cell CPT: inconclusive; HT1080 IDH1KD tx: inconclusive; IL-1B inflam inh: -60*; HT1080-NT tox: -20%; DT40 TDP1 no CPT: 26µM*

Results for O=C(NC(c1ccc(F)cc1)c1ccc2ccccc2n1)C1CCN(Cc2ccc3ccccc3n2)CC1 (configuration not stated) ?
TDP1 cell CPT: inconclusive; HT1080 IDH1KD tx: 23µM*; IL-1B inflam inh: -21; HT1080-NT tox: inconclusive; DT40 TDP1 no CPT: 18µM*

Results for COc1cccc(N(C(=O)c2cccs2)c2nc3ccccc3s2)c1 ?
TDP1 cell CPT: -1%; HT1080 IDH1KD tx: 8%; IL-1B inflam inh: -20; HT1080-NT tox: 17%; DT40 TDP1 no CPT: -18%

What do the screens show for `COc1ccc(Cl)cc1NC(=O)C/C(C)=N/NC(=O)c1ccc(O)cc1`?
TDP1 cell CPT: 1%; HT1080 IDH1KD tx: -25%; IL-1B inflam inh: 34; HT1080-NT tox: -20%; DT40 TDP1 no CPT: 0%

What do the screens show for `COc1cc(Br)c(C(=O)c2nccc3cc(OC)c(OC)cc23)cc1OC`?
TDP1 cell CPT: 23µM*; HT1080 IDH1KD tx: -15%; IL-1B inflam inh: 10; HT1080-NT tox: inconclusive; DT40 TDP1 no CPT: 18µM*

What do the screens show for `COc1ccc(CCNC(=O)Nc2nnc([C@H]3C[C@H](O)[C@@H](CO)O3)s2)cc1OC`?
TDP1 cell CPT: -23%; HT1080 IDH1KD tx: 4%; IL-1B inflam inh: 26; HT1080-NT tox: 29%; DT40 TDP1 no CPT: -10%

What do the screens show for `CCc1cc(/C(Cc2cscn2)=N\O)c(O)cc1O`?
TDP1 cell CPT: -11%; HT1080 IDH1KD tx: -7%; IL-1B inflam inh: 31; HT1080-NT tox: -4%; DT40 TDP1 no CPT: inconclusive
